Data on 34 compounds can be found in PubChem BioAssay (Tox21).

Results filed as inconclusive are left out. A number with no mark means an inactive call. Activity calls are given as the source filed them. Unless noted, calls come from the whole dose curve.
% is set by controls: 0 for no effect and ±100 for the full control effect.

Nuclear receptor subfamily 1 group I member 2 (Rattus norvegicus), sequence (Q9R1A7 whole entry, looked up): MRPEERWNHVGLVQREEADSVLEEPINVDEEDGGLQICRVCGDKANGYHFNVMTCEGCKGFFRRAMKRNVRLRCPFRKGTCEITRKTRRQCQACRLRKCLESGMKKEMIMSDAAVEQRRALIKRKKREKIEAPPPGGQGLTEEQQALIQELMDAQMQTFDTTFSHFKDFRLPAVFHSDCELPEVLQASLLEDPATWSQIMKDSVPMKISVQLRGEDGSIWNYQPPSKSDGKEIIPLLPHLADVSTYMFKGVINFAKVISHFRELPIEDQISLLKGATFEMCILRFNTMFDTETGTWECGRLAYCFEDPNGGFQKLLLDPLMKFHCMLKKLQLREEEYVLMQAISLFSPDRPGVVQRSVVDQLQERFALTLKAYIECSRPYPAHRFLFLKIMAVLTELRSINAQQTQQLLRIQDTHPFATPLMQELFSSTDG

For one test, the target named is Nuclear receptor subfamily 1 group I member 2 (Rattus norvegicus) (UniProt Q9R1A7). The experiment in a line: Rat pregnane X receptor (rPXR) activation by small molecules, qHTS assay (AID 1346983; active = well fitted curve in the direction sought with a large enough effect in the repeat runs; an effect the other way counts as inactive or inconclusive; note: nearly all actives have a fitted effect of over 20% in size; note: potency is the fitted concentration of half-maximal effect). The settings on record: rPXR luciferase reporter cells, One-Glo luminescence, 24 h; max activation: hits give high values. The method in brief:
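Cell-based rPXR luciferase reporter assay, 2,000 cells per well, rested 5hr at 37 C before compound addition in DMSO, then 24 hr at 37 C. One-Glo reagent was added and luminescence read after 30 min at room temperature.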
For `NC1=NC(=O)C(c2ccccc2)O1` (stereo unspecified), the max activation is -2.64%. The same measure, in the same setting: as for `CCN(CC)C(C)C(=O)c1ccccc1` (stereo unspecified), the figure is -2.77%. Consider `CN1C[C@@H](NS(=O)(=O)N(C)C)C[C@@H]2c3cccc4c3c(cn4C)C[C@H]21`, for which the Potency was 10 µM (active).

For the compound `O=C1c2ccccc2C(=O)c2ccccc21`, the max activation was 7.01%. Same read-out and setting: as for `c1cc2c(c(N3CCNCC3)c1)OCCO2`, the figure is 6.77%; as for `O=C(O)c1ccc2[nH]cc(CCCCN3CC=C(c4ccccc4)CC3)c2c1`, -0.864%; as for `CCC1(c2ccccc2)C(=O)NC(=O)NC1=O`, -0.894%. Same read-out and setting: as for `CN(C)CCc1ccc(O)cc1`, the figure is -2.69%.

The target in a further test is Nuclear receptor subfamily 1 group I member 2 (Homo sapiens) (UniProt O75469). Kind of test: CYP3A4 induction through human pregnane X receptor (PXR) by small molecules, qHTS assay (AID 1346984; active = well fitted curve in the direction sought with a large enough effect in the repeat runs; an effect the other way counts as inactive or inconclusive; note: nearly all actives have a fitted effect of over 40% in size). The settings on record: DPX-2 HepG2 PXR, CYP3A4-luciferin luminescence, 24 h; series mostly up to 46.1 µM; activation: at the top concentration. The method in brief: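 Human PXR activation is tracked via CYP3A4 promoter-luciferase in DPX-2 (HepG2) cells. Compounds treat cells for 24hr at 37C, and luminescence is read after One-Glo.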
Turning to `NC1=NC(=O)C(c2ccccc2)O1` (stereo unspecified), the “activation” value was -1.05%. Same read-out and setting: as for `CCN(CC)C(C)C(=O)c1ccccc1` (stereo unspecified), the figure is 4.86%; as for `O=C1c2ccccc2C(=O)c2ccccc21`, -7.14%. With `c1cc2c(c(N3CCNCC3)c1)OCCO2`, the “activation” value is 6.47%.

As to `O=C(O)c1ccc2[nH]cc(CCCCN3CC=C(c4ccccc4)CC3)c2c1`, the “activation” value is -1.73%. On the same count and under the same terms, as for `CCC1(c2ccccc2)C(=O)NC(=O)NC1=O`, the figure is -0.46%; as for `CN(C)CCc1ccc(O)cc1`, -1.58%.

Another test shares this target. The experiment in a line: Human pregnane X receptor (PXR) activation by small molecules, qHTS assay (AID 1346985; active = well fitted curve in the direction sought with a large enough effect in the repeat runs; an effect the other way counts as inactive or inconclusive; note: nearly all actives have a fitted effect of over 40% in size). Particulars: DPX-2 HepG2 CYP3A4-luciferase, 24 h; series mostly up to 38.3 µM; activation: at the top concentration. The method in brief:
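DPX-2 cells (HepG2 co-transfected with a PXR response element and a CYP3A4-promoter luciferase construct) were seeded at 2,000 per well, rested 5 hr at 37C, then exposed to DMSO-dissolved compounds for 24 hr. Activation was read as luciferase luminescence.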
In general terms: Quantitative high-throughput screening tests each substance at several concentrations.
As for `NC1=NC(=O)C(c2ccccc2)O1` (stereo unspecified), the “activation” value was -5.85%. The same measure, in the same setting: as for `CCN(CC)C(C)C(=O)c1ccccc1` (stereo unspecified), the figure is -2.68%; as for `O=C1c2ccccc2C(=O)c2ccccc21`, -1.8%; as for `c1cc2c(c(N3CCNCC3)c1)OCCO2`, 1.91%. Same read-out and setting: as for `O=C(O)c1ccc2[nH]cc(CCCCN3CC=C(c4ccccc4)CC3)c2c1`, the figure is 6.68%; as for `CCC1(c2ccccc2)C(=O)NC(=O)NC1=O`, 2.57%; as for `CN(C)CCc1ccc(O)cc1`, -1.9%.

For the next test, the target named is Acetylcholinesterase (Homo sapiens) (UniProt P22303). The experiment in a line: Acetylcholinesterase (AChE) small molecule antagonists: colormetric cell-based qHTS assay (AID 1347395). Note: nearly all actives have a fitted effect of over 30% in size. Note: potency is the fitted concentration of half-maximal effect. Particulars: SH-SY5Y cells AChE activity, colorimetric (Ellman); series mostly up to 115 µM; activity, negative = inhibition: at the top concentration. The method in brief: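 Colorimetric readout: DTNB quantifies thiocholine from acetylthiocholine hydrolysed by endogenous AChE of SH-SY5Y cells (2,000/well, plated overnight). Compound pretreatment 30 min, substrate incubation 90 min, both 37 C.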
Acetylcholinesterase (Homo sapiens), sequence (P22303 whole entry, looked up): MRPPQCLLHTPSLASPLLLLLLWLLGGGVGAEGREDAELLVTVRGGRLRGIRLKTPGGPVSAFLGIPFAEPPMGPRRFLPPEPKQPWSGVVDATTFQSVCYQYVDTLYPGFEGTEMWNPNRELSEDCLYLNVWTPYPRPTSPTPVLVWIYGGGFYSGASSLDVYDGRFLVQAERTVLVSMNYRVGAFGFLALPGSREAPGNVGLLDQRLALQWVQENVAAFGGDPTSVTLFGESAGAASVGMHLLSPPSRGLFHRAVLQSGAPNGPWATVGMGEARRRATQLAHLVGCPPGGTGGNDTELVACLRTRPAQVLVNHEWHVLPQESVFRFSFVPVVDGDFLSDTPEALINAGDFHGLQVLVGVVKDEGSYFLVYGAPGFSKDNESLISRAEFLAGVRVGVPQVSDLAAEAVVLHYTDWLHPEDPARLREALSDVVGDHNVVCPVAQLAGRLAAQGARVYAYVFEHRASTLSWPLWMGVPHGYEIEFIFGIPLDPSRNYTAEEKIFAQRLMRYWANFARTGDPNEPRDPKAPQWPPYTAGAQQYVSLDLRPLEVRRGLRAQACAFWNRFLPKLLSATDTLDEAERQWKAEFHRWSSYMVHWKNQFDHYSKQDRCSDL
Take `CCOP(=S)(Oc1cnc(C(C)(C)C)nc1)OC(C)C` (stereo unspecified): the Potency was 39.9 µM (active). For `CCCCN(CCCCO)N=O`, the “activity, negative = inhibition” value is -2.76%. Still for that read-out and setting: as for `NC1=NC(=O)C(c2ccccc2)O1` (stereo unspecified), the figure is 2.15% [at 52.9 µM]; as for `CCC(Cl)[N+](=O)[O-]` (stereo unspecified), 1.3%; as for `CCCSC(=O)Cl`, -8.03%. The same measure, in the same setting: as for `CCN(CC)C(C)C(=O)c1ccccc1` (stereo unspecified), the figure is -1.1% [at 52.9 µM]. Still for that read-out and setting: as for `C[N+](=O)[O-]`, the figure is 0.613%.

`ClCC(Cl)Cl`: the Potency is 36.8 µM (active). As for `CC(=O)C(Cl)Cl`, the “activity, negative = inhibition” value is 1.01%. The same measure, in the same setting: as for `CC1=C(C(=O)O)N2C(=O)[C@@H](N)[C@H]2SC1`, the figure is 0.304% [at 23.6 µM]; as for `CCOc1nc(C(Cl)(Cl)Cl)ns1`, -11%. On the same count and under the same terms, as for `ClC(Cl)C(Cl)Cl`, the figure is -0.395%; as for `CN1C[C@@H](NS(=O)(=O)N(C)C)C[C@@H]2c3cccc4c3c(cn4C)C[C@H]21`, -10.8% [at 52.9 µM]; as for `CC(C=O)Cc1ccc2c(c1)OCO2` (stereo unspecified), -0.155%.

Regarding `CCCCOP(=O)(O)OCCCC`, the “activity, negative = inhibition” value was 0.745%. For `Cc1cccc(C#N)c1`, the “activity, negative = inhibition” value is 0.239%. On the same count and under the same terms, as for `O=[N+]([O-])c1cc(Cl)c(Cl)c(Cl)c1`, the figure is 0.329%; as for `Nc1ccccc1Cl`, -4.4%; as for `O=C1c2ccccc2C(=O)c2ccccc21`, -0.352% [at 23.6 µM]. Consider `CNC(=O)Oc1c(C(C)(C)C)cc(C)cc1C(C)(C)C`, for which the “activity, negative = inhibition” value is 3.79%. Still for that read-out and setting: as for `N#CCBr`, the figure is 0.51%; as for `CCSC(=O)N(CC)C1CCCCC1`, -1.38%. `CNC(=O)Oc1ccc(N(C)C)c(C)c1`: the Potency is 5.64 µM (active). In the case of `c1cc2c(c(N3CCNCC3)c1)OCCO2`, the “activity, negative = inhibition” value was -0.298% [at 52.9 µM]. Same read-out and setting: as for `OC(Cn1cncn1)(c1ccc(F)cc1)c1ccccc1F` (stereo unspecified), the figure is 0.464%. Still for that read-out and setting: as for `CC1=NNC(=O)N(/N=C/c2cccnc2)C1`, the figure is -8.33%. As to `OCCSCSCCO`, the “activity, negative = inhibition” value was -4.63%. For the compound `O=NN1CCN(N=O)CC1`, the “activity, negative = inhibition” value was 0.291%. Regarding `CNC(=O)O/N=C(\C)SC`, the Potency is 1.59 µM (active). Consider `O=C(O)c1ccc2[nH]cc(CCCCN3CC=C(c4ccccc4)CC3)c2c1`, for which the “activity, negative = inhibition” value was 2.52% [at 52.9 µM].

On to `CCC1(c2ccccc2)C(=O)NC(=O)NC1=O`, for which the “activity, negative = inhibition” value is 1.03%.

With `N#CCNCC#N`, the “activity, negative = inhibition” value was -0.186%. As for `ClCCOCOCCCl`, the “activity, negative = inhibition” value is 2.97%.

For the compound `CN(C)CCc1ccc(O)cc1`, the “activity, negative = inhibition” value was 0.724% [at 52.9 µM].
